The values below come from PubChem BioAssay.

Each structure is given as a SMILES string. Values joined by “and” are separate entries in the source; they are usually repeats but may differ in a detail not shown here. Equal entries are not always repeated. Active and inactive are the calls of the source. Cut-off read from the data, not from the text of the source, unless noted: active = nuclear beta-catenin stimulation mostly above about 4.2% (no sharp cut-off); inactive = mostly below about 10%.

The nature of experiment [1]: P. berghei load reduction in hepatocytes – cell-based, HepG2, luciferase luminescence, HepG2 viability, primary screen (AID 624349; in the data active = parasite load remaining mostly below about 12%, no sharp cut-off; inactive = mostly above about 10%;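 note: 100% = mean of DMSO negative control wells on the same plate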). The following applies: P. berghei liver stage in HepG2, luciferase luminescence, concentration not given here; parasite load remaining: stronger effect = lower value; viability: measured here: HepG2 viability without parasites.
Experiment [2] in a line: Wnt pathway potentiators raising nuclear beta-catenin – imaging, WNT3A-conditioned medium, mouse C2C12, NPC library, primary screen (AID 1117326). The following applies: stronger effect = higher value.
A short description of experiment [3]: stimulators of insulin release from INS-1E, primary screen, cell-based, 5 mM glucose, NPC library (AID 1117329;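 active = compound raises insulin release from rat beta cells at 5 mM glucose, no numeric limit stated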). The following applies: rat INS-1E insulin secretion, at 10 µM, stronger effect = higher value.
The nature of experiment [4]: growth inhibition of GSK3B-pretreated HCT116 cells – cell-based, CellTiter-Glo, 0.2 to 20 µM (AID 1117336;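 active = compounds lowering colon cancer cell viability after pretreatment blocking the GSK3B kinase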). The following applies: HCT116 viability after GSK3B inhibitor, at 20 µM, stronger effect = higher value.
A short description of experiment [5]: inhibition of endothelial tube formation, primary screen, imaging, VEGF stimulated, CD31 staining, tube area, NPC library (AID 1117340;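 active = compound that reduces growth-factor-driven endothelial tube area in a mixed cell culture, no cutoff stated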). As to conditions: VEGF-stimulated ADSC/ECFC co-culture, at 10 µM, stronger effect = higher value.
The nature of experiment [6]: GLP1 release stimulators, primary, NCI-H716, NPC library (AID 1117341;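 active = compound raises GLP1 secretion from the human gut endocrine cells, with no numeric limit stated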). The following applies: NCI-H716 cells, at 10 µM, stronger effect = higher value.
The nature of experiment [7]: HCT116 colon cancer cell growth inhibition, primary screen, CellTiter-Glo luminescence, NPC library (AID 1117342;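 active = compounds that lower survival of HCT116 colon cancer cells in the luminescence readout, no numeric limit stated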). As to conditions: at 20 µM (top of the series). (Cellular ATP, detected with luciferase, serves as a proxy for viable cell number.)
Experiment [8] in a line: reduced SW480 viability measured with CellTiter-Glo, NPC library, primary (AID 1117343;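 active = compounds that lower viability of the colon cancer cells in the luminescence readout, with no numeric limit stated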). As to conditions: CellTiter-Glo luminescence; at 20 µM (top of the series).
A short description of experiment [9]: NPC library primary testing for decreased DLD-1 cell viability via CellTiter-Glo (AID 1117346;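 active = compounds that lower survival of DLD-1 colon cancer cells in the luminescence readout, no cutoff given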). As to conditions: DLD-1 viability, CellTiter-Glo luminescence; at 20 µM (top of the series).
Experiment [10] is described as follows: MELAS cybrid and Rieske KO viability enhancers – cell-based, MELAS cybrids, Rieske KO mouse fibroblasts, CellTiter-Glo, primary screen (AID 1508586;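 active = mean z-score across replicates of 1.96 or higher in either the MELAS or the Rieske mutant cell line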;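 note: z relative to plate mean and SD of compound and empty wells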). The following applies: low glucose.
Experiment [11] is described as follows: galactose survival enhancers in mitochondrial complex I cybrids – cell-based, galactose medium, ATP luminescence, primary screen (AID 1645843;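 active = z-score of at least 1.8 in each of two replicates, scored against plate mean and spread of sample wells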;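 note: positive z means more ATP and so rescue of galactose-driven cybrid death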). The following applies: complex I mutant cybrid cells, 72 h, stronger effect = higher value.
The target of experiment [12] is 6-phosphogluconate dehydrogenase, decarboxylating (Homo sapiens) (UniProt P52209). The experiment is described as follows: inhibition of human phosphogluconate dehydrogenase – biochemical, recombinant enzyme, NADPH absorbance, primary screen (AID 1159550;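 active = at least 20% inhibition of 6-phosphogluconate dehydrogenase activity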). The following applies: recombinant 6PGD, NADPH absorbance 341 nm; at 10 µM; stronger effect = higher value.
Experiment [13] addresses Mitogen-activated protein kinase 7 (Homo sapiens) (UniProt Q13164). The experiment is described as follows: Gal4-ERK5 driven luciferase induction – cell-based, HTS, primary screen (AID 1508626;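 active = luciferase signal above three times the same-plate solvent-only control wells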;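 note: luciferase driven by Gal4-ERK5 fusion binding five Gal4 sites before minimal TATA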). As to conditions: HeLa Gal4-ERK5 transactivation, 18 h, at 5 µM, stronger effect = higher value.
Experiment [14] in a line: EMT-state selective cytotoxicity in co-culture – imaging, PC-3E GFP, TEM4-18 mCherry, primary screen (AID 1345086;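 active = compounds killing one labelled cell type while sparing the other, by normalised counts and ratio limits, not self-fluorescent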;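 for all read-outs here: cells exposed to compound for 72 h before imaging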;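 for red/green cell ratio (normalised): normalised mesenchymal count divided by normalised epithelial count so high means epithelial killing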). The following applies: PC-3E GFP / TEM4-18 mCherry co-culture, imaging cell counts, at 1 µM; for red/green cell ratio (normalised): actives lie on both sides.
In experiment [15] the target is NAD(+) hydrolase SARM1 (Homo sapiens) (UniProt Q6SZW1). As to the kind of experiment: blocking NAD cleavage by SARM1 SAM-TIR – cell lysate, NAD-Glo luminescence (AID 1508614;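 active = compound whose remaining NAD level is above about 45 nM, limit read from the data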;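 note: higher remaining NAD means stronger inhibition of SARM1 NADase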). The following applies: SAM-TIR HEK293T lysate NADase, at 1 µM, stronger effect = higher value.
A short description of experiment [16]: viability loss with induced miR-34 in A549 – imaging, A549 dox-inducible miR-34, nuclei and caspase counts, primary screen (AID 1347080;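 active = compounds whose cell count with miR-34 switched on is under 0.7 times the count with it off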). As to conditions: A549 miR-34 inducible, Hoechst nuclei count, 48 h.
Where [17] appears, read: MELAS cybrid survival, CellTiter-Glo 48 h, stronger effect = higher value.
The mark [18] stands for this setting: Rieske KO mouse fibroblast survival, CellTiter-Glo 72 h.
Where [19] appears, read: measured here: epithelial PC-3E GFP cell survival.
Setting [20] is: measured here: mesenchymal TEM4-18 mCherry cell survival.
Where [21] appears, read: measured here: relative caspase fold change +Dox/-Dox.
Setting [22] is: measured here: total cells with miR-34 induction, stronger effect = lower value.
Setting [23] is: measured here: total cells without miR-34 induction.

As a reminder, the viability is a read-out of living cells in per cent, often relative to untreated cells. By inhibition is commonly meant the percentage by which the read-out fell short of the control.

NAD(+) hydrolase SARM1 (Homo sapiens), sequence (Q6SZW1 whole entry, looked up): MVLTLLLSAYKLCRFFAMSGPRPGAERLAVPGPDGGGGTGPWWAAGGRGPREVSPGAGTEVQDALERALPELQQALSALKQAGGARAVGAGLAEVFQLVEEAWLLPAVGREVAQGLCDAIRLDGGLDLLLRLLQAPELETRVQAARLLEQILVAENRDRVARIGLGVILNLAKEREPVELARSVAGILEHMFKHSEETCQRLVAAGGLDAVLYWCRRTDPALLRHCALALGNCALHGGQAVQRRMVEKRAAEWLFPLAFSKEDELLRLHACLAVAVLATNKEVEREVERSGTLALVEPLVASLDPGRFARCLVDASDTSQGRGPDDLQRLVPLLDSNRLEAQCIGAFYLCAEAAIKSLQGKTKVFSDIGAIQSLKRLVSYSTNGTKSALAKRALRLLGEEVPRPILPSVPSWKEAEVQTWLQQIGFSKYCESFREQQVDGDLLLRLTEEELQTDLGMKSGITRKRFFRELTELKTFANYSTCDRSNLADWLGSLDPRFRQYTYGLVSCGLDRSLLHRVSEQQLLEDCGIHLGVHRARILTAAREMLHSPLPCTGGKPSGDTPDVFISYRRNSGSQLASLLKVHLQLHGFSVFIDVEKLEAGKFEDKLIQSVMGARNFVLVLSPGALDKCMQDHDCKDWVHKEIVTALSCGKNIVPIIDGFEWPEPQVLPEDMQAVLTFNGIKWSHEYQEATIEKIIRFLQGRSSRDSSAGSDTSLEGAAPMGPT
6-phosphogluconate dehydrogenase, decarboxylating (Homo sapiens), sequence (P52209 whole entry, looked up, the tested form may be a part): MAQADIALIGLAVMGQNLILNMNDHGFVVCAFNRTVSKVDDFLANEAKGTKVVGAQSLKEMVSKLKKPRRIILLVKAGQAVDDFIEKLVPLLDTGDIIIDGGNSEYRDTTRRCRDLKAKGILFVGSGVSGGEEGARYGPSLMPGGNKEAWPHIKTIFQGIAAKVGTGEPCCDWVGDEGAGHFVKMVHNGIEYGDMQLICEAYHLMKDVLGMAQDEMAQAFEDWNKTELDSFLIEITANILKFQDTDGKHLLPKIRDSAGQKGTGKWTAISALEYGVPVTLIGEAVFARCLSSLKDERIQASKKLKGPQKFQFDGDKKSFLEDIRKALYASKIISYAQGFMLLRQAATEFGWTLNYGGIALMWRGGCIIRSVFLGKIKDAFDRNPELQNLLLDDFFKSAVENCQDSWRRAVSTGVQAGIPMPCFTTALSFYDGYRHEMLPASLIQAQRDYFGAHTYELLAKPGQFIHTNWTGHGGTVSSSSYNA
Mitogen-activated protein kinase 7 (Homo sapiens), sequence (Q13164 whole entry, looked up, the tested form may be a part): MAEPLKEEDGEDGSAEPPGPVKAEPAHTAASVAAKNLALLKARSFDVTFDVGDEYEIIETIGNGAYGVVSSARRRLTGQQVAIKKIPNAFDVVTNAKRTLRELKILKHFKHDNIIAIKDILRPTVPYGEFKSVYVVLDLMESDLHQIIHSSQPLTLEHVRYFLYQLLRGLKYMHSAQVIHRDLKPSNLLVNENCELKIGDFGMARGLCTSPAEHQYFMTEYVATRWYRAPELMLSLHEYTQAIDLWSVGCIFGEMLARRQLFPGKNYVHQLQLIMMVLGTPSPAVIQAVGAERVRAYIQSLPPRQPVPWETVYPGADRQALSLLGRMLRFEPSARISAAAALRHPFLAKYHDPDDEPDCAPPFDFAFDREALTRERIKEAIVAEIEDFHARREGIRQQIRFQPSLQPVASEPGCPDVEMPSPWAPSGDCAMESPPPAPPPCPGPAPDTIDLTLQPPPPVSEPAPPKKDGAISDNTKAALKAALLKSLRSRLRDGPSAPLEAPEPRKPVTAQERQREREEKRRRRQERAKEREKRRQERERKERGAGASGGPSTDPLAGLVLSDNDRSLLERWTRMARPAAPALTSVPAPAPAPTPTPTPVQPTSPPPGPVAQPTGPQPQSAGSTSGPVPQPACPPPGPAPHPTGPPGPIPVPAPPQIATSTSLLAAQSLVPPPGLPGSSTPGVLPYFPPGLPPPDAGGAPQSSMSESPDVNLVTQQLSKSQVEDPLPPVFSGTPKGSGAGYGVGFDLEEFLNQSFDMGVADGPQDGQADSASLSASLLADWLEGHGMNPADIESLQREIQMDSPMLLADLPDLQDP

For `CCOC(=O)c1cncn1C(C)c1ccccc1` (stereo unspecified), the parasite load remaining in experiment [1] was 51% (inactive) and 69.2% (inactive). Besides, the viability in experiment [1] was 95.5% and 111%. Besides, the nuclear beta-catenin stimulation in experiment [2] (at 10 µM) was 1.8% (inactive); in experiment [2] (stimulation, at 2 µM), 3.6%. Moreover, the insulin secretion stimulation in experiment [3] is -0.5% (inactive). In addition, the viability decrease in experiment [4] was -7.2% (inactive). The tube area decrease in experiment [5] was 11% (inactive). Moreover, the GLP1 secretion stimulation in experiment [6] was -1.9% (inactive). Moreover, in experiment [7], the inhibition of viability was -15.8% (inactive). The viability decrease (inhibition) in [8] is 22.4% (inactive); in experiment [9] it was -22.4% (inactive). In addition, the z-score in experiment [10] (setting [17]) is -0.441 (inactive); in experiment [10] (setting [18]), 0.585; in experiment [11] it was 0.035 (inactive) and 0.295 (inactive).
Turning to `Clc1ccc(C(c2ccc(Cl)cc2)C(Cl)(Cl)Cl)cc1`, the nuclear beta-catenin stimulation in [2] (at 10 µM) is 0.9% (inactive); in experiment [2] (stimulation, at 2 µM), -0.7%. Also, the insulin secretion stimulation in [3] was 2.7% (inactive). Further, the viability decrease in experiment [4] was 94.4% (active). In experiment [5], the tube area decrease was 18.6% (inactive). In addition, the GLP1 secretion stimulation in experiment [6] is 2.8% (inactive). Besides, the inhibition of viability in [7] was 73.4% (active). The figures for the viability decrease (inhibition) in experiment [8] and in experiment [9] were 124% (active) and 84.5% (active), respectively. Further, the inhibition in [12] is 4.6% (inactive). Also, in experiment [13], the luciferase signal is 48 AU (inactive).
In the case of `CNCC(O)c1ccc(O)cc1` (stereo unspecified), in experiment [1], the parasite load remaining was 81.5% (inactive) and 59.8% (inactive). Further, the viability in [1] was 69.8% and 68.9%. The nuclear beta-catenin stimulation is -0.1% (inactive) in [2] (at 10 µM) and -2.7% in experiment [2] (stimulation, at 2 µM). In addition, in [3], the insulin secretion stimulation is 0.25% (inactive). The viability decrease in experiment [4] is 14.7% (inactive). Besides, in [5], the tube area decrease is -15.1% (inactive). In addition, the GLP1 secretion stimulation in experiment [6] was 0.1% (inactive). The inhibition of viability in experiment [7] is -4% (inactive). For the same compound, the values for the viability decrease (inhibition) in experiment [8] and in [9] were -14.6% (inactive) and -3.7% (inactive), respectively. Besides, in experiment [14], the red/green cell ratio (normalised) is 1.1 (inactive). The normalised cell number in experiment [14] (setting [19]) was determined as 0.84; in experiment [14] (setting [20]), 0.92. Moreover, the z-score was -0.35 (inactive) and -0.388 (inactive) and -0.264 (inactive) in experiment [10] (setting [17]); -0.247 and -0.0924 and -0.396 in experiment [10] (setting [18]); 0.82 (inactive) and 0.285 (inactive) in experiment [11]. In experiment [15], the remaining NAD is 10 nM (inactive).
As to `CC1(C)C(C=C(Cl)Cl)C1C(=O)OC(C#N)c1cccc(Oc2ccccc2)c1` (stereo unspecified), the nuclear beta-catenin stimulation in experiment [2] (at 10 µM) was 0.7% (inactive); in experiment [2] (stimulation, at 2 µM), -1%. Besides, the insulin secretion stimulation in experiment [3] is 8.1% (inactive). The viability decrease in experiment [4] is 1.2% (inactive). The tube area decrease in [5] is -7.9% (inactive). In experiment [6], the GLP1 secretion stimulation was 4.4% (inactive). The inhibition of viability in [7] is 40.5% (inactive). For the same compound, the viability decrease (inhibition) in experiment [8] is 27.7% (inactive); in [9], 23.2% (active). In addition, in experiment [14], the red/green cell ratio (normalised) is 0.82 (inactive). Also, the normalised cell number in experiment [14] (setting [19]) amounted to 1.16; in [14] (setting [20]), 0.96. For the same compound, the fold change in experiment [16] (stronger effect = lower value) is 0.936 (inactive) and 0.968 (inactive); in experiment [16] (setting [21]), 1.17 and 1.27. For the same compound, the cell count in [16] (setting [22]) was 7700 and 5600; in [16] (setting [23]) it was 8230 and 5790. Moreover, the remaining NAD in [15] was 10 nM (inactive).
Turning to `c1ccc(N2CCNCC2)cc1`, the nuclear beta-catenin stimulation in [2] (at 10 µM) is 0.1% (inactive); in experiment [2] (stimulation, at 2 µM), -0.6%. Moreover, the insulin secretion stimulation in experiment [3] was 3.1% (inactive). Besides, the viability decrease in experiment [4] was 3.7% (inactive). For the same compound, in experiment [5], the tube area decrease was -2.6% (inactive). For the same compound, the GLP1 secretion stimulation in experiment [6] was -0.5% (inactive). In addition, in experiment [7], the inhibition of viability is 10.5% (inactive). Further, the results for the viability decrease (inhibition) in experiment [8] and in experiment [9] were 0.3% (inactive) and -5.9% (inactive), respectively. Moreover, in experiment [14], the red/green cell ratio (normalised) was 1.17 (inactive). Also, the normalised cell number in [14] (setting [19]) was determined as 0.95; in experiment [14] (setting [20]), 1.12.
Turning to `Nc1nc(N)nc(NC2CC2)n1`, the nuclear beta-catenin stimulation was 0.9% (inactive) in experiment [2] (at 10 µM) and 2.8% in [2] (stimulation, at 2 µM). For the same compound, the insulin secretion stimulation in experiment [3] was -1.3% (inactive). In addition, the viability decrease in [4] is -16.8% (inactive). The tube area decrease in experiment [5] is 5.4% (inactive). In [6], the GLP1 secretion stimulation was 2.4% (inactive). Also, in experiment [7], the inhibition of viability was 2.07% (inactive). In addition, the viability decrease (inhibition) was -5.7% (inactive) in experiment [8] and -8.2% (inactive) in experiment [9]. The red/green cell ratio (normalised) in experiment [14] was 0.97 (inactive). In addition, the normalised cell number in experiment [14] (setting [19]) was 1; in [14] (setting [20]) it was 0.96. For the same compound, the fold change is 0.94 (inactive) and 0.918 (inactive) in experiment [16] (stronger effect = lower value); 0.828 and 0.774 in experiment [16] (setting [21]). For the same compound, the cell count in experiment [16] (setting [22]) was 8490 and 8320; in experiment [16] (setting [23]) it was 9030 and 9070. The figures for the z-score in experiment [10] (setting [17]) and in experiment [10] (setting [18]) were -0.201 (inactive) and -0.194, respectively. Moreover, the remaining NAD in experiment [15] was 10 nM (inactive).
